Reference: ChEMBL document CHEMBL4513216, “Probing the Open Global Health Chemical Diversity Library for Multistage-Active Starting Points for Next-Generation Antimalarials” (ACS Infect Dis, 2020)
Screen size: about 68,000 compounds; about 2,700 (4%) showed an effect of 50% or more. Only a selection was taken, and strong results are over-represented in it overall.

Each molecule was assayed on Plasmodium berghei (assay: Screen against P. berghei liver stage (PbLuc), transformed with Luciferase, at 2uM). Conditions: tested at 2 uM.
Format: functional, HepG2

Row | SMILES | INHIBITION [%]
1 | CC(C)=CCCC(C)CN1CCC(n2cc(C(=O)NCCO)nn2)CC1 (stereo not given) | 48.93
2 | Cc1cn(Cc2ccc(F)c(F)c2)nc1N | 17.69
3 | O=C(c1ccco1)N1C[C@@H]2CCN(c3cccnc3)C[C@@H]2C1 | -19.54
4 | CN(Cc1cccnc1)C[C@@H]1OC[C@H]2CN(Cc3ccoc3)CC[C@H]21 | 55.7
5 | CCc1nn(C)c(Cl)c1CN(CCOC)Cc1cnn(C)c1 | -0.41
6 | COc1ccccc1CC(=O)N1CCN(Cc2ccco2)C[C@@H]1C | 4.19
7 | CN(Cc1ccncn1)C(=O)CCc1[nH]nc2c1CCCC2 | -2.31
8 | Cc1cc(CN2CCN(CC3CC3)[C@@H]3CS(=O)(=O)C[C@@H]32)cc(C)c1O | 25.45
9 | O=c1[nH]c(NCCO)nc2c1C1(CCCC1)Cc1ccccc1-2 | -29.21
10 | Cc1cc2nc(CO[C@H]3CN(C4CCN(C)CC4)C[C@H]3F)[nH]c2cc1C | 50.7
11 | Cc1nc(N2CCCC2)nc2c1CCN(C(=O)CC1CCCC1)CC2 | 1.33
12 | CNC(=O)C(NC(=O)c1nccn2ccnc12)c1ccc(F)c(F)c1 (stereo not given) | 29.53
13 | CN(C)c1ccc(NC(=O)NCc2cccnc2N(C)C)cn1 | 1.63
14 | COc1ccc(CN2CCc3nc(C4CCCCN4C)ncc3C2)cc1 (stereo not given) | -8.87
15 | Cc1nnc(CN(Cc2cccc(Br)c2)C2CC2)o1 | -21.25
16 | O=c1cc(CN2CCCC(CCc3c(F)cccc3F)C2)[nH]c(=O)[nH]1 (stereo not given) | -21.63
17 | Cc1ccc(CN2C[C@H](OCC3CCOCC3)[C@H]3COC[C@H]32)o1 | 18.32
18 | COc1c(CNC2CCN(C(C)(C)C)CC2)c(C(C)C)nn1C | 51.19
19 | CC1CN(Cc2ccccc2)CCCN1CCS(C)(=O)=O (stereo not given) | -7.07
20 | CNC(=O)c1nc(CN2CCOC(C(F)(F)F)C2)no1 (stereo not given) | 65.76
21 | Cc1cc(-c2cnc(C)nc2CN(C)C(=O)c2cc(C3CC3)on2)on1 | 51.57
22 | C1CCCN(c2nc(C3CC3)no2)CC1 | 28.02
23 | CC(C)[C@@H]1CN(C(=O)CCc2ccc(F)cc2)C[C@H]1C(=O)O | 18.63
24 | Cc1oc(-c2nc(C#N)c(NC(C)C)o2)cc1S(=O)(=O)N1CCCCC1 | 28.39
25 | COc1c(CNC2CCCc3ccccc32)c(C(C)C)nn1C (stereo not given) | 69.22
26 | O=C(NCC(O)c1ccc(F)c(F)c1)c1cccnc1O (stereo not given) | -38.85
27 | O=C(Cc1cnccn1)N1C[C@@H]2CC[C@H]1CN(Cc1cscn1)C2 | -41.49
28 | CC(NC(=O)Nc1cccnc1N1CCOCC1)c1ccncc1 (stereo not given) | 0.45
29 | CCCc1nc(N2CCCC(C)C2)c2c(n1)c(C)nn2CC (stereo not given) | 15.58
30 | CC1CCCN(C(=O)Cn2cc(I)cn2)C1 (stereo not given) | 37.18
